This is a sample that favours compounds with a hit; in the whole collection about 6.2% have one here.
HT1080-NT tox = qHTS for induction of synthetic lethality in tumor cells producing 2HG: qHTS for the HT-1080-NT fibrosarcoma cell line; 360,000 tested, 1.6% active; AID 686970, 2013; HT-1080-NT fibrosarcoma viability, CellTiter-Glo ATP luminescence, 48 h; Potency, µM (highest dose often 46.1 µM), most hits filed as cytotoxic;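 also: NT is the 2HG producing partner of a matched IDH1 knockdown line; nearly all actives have a fitted effect of over 55% in size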
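HT-1080-NT fibrosarcoma cells (2HG-overproducing), 750 cells/well in RPMI with 5% FBS, dosed after 2 h and incubated 48 h at 37C. CellTiter-Glo luminescence normalized to DMSO and no-cell wells; concentration-response curves fitted and classed.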
KB-V1 MDR tox = qHTS assay for MDR1-selective chemotherapeutics: Primary screen using the drug-selected MDR subline cells KB-V1; KB-V1 MDR cells viability, CellTiter-Glo, 72 h; Potency, µM (series often up to 46.1 µM), usual class: cytotoxic; 400,000 tested, 3.4% active; AID 1347076, 2019; also: nearly all actives have a fitted effect of over 60% in size
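Following 72 h at 37 degrees C with compound, KB-V1 cell viability was read by CellTiter-Glo luminescence, medium being phenol-red-free DMEM plus 10% FBS; concentration-response parameters came from normalized, curve-fitted qHTS data.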
S2 tox = Viability Counterscreen for Primary qHTS for Inhibitors of ATXN expression; S2 cells (HEK-293 line with an ATXN2-luciferase reporter) viability, CellTiter-Fluor protease fluorescence, 24 h; 400,000 tested, 0.49% active; Potency, µM (highest dose often 56.7 µM), hits mostly cytotoxic; also: nearly all actives have a fitted effect of over 40% in size
ATXN2 expr inh = Primary qHTS for Inhibitors of ATXN expression | Potency, µM (doses to about 57 µM), actives largely listed as inhibitors | 360,000 tested, 0.72% active | HEK-293 ATXN2-luciferase reporter, luminescence, 24 h; also: nearly all actives have a fitted effect of over 55% in size
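qHTS (up to 57 uM final) was run with 24 h compound exposure of reporter cells at 37 °C. Each well was multiplexed: SteadyGlo luminescence measured ATXN2-luciferase expression after a fluorogenic Gly-Phe-AFC viability readout (25 uM final).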
KB-3-1 cytotox = qHTS assay for MDR1-selective chemotherapeutics: Primary screen using the parental adenocarcinoma cell KB-3-1; Potency, µM (highest dose often 46.1 µM), actives largely listed as cytotoxic; 400,000 tested, 1.4% active; AID 1347075, 2019; KB-3-1 viability, CellTiter-Glo ATP luminescence, 72 h; also: nearly all actives have a fitted effect of over 60% in size
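KB-3-1 cells, DMEM (no phenol red) + 10% FBS; compound by pin transfer, 72 h, 37 °C. Readout: CellTiter-Glo luminescence after 10 min. Data normalized, curve-fitted.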
HT1080 IDH1KD tx = qHTS for induction of synthetic lethality in tumor cells producing 2HG: qHTS for the HT-1080-IDH1KD cell line. HT-1080 IDH1 knockdown viability, ATP luminescence, 48 h. Potency, µM (highest dose often 46.1 µM), most hits filed as cytotoxic. 360,000 tested, 2% active. AID 686971, 2013
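IDH1KD HT-1080 cells, 750/well, RPMI + 5% FBS; compound pinned after 2 h settling; 48 h, 37 °C; CellTiter-Glo luminescence; % activity normalised to DMSO and no-cell wells; curves fitted, classed by r2 and efficacy.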
Of the large screens only hits and unclear results are named; the others gave an inactive call. Calls follow the shape of the dose curve; as a rule, active = well fitted curve in the direction sought with a large enough effect; inconclusive = small, poorly fitted or top-dose-only effect, or another doubt; inactive = no such curve, though single readings can be large; an effect the other way counts as inactive or inconclusive.

COc1cc(/C=C(\C#N)c2nc3ccccc3[nH]2)ccc1Oc1ccc([N+](=O)[O-])cn1	HT1080-NT tox inconclusive, S2 tox inconclusive, HT1080 IDH1KD tx inconclusive
CC(C)OCCCN(Cc1ccco1)C(=O)c1cc2c(s1)-c1ccccc1OC2	KB-V1 MDR tox 9.2µM, S2 tox inconclusive, ATXN2 expr inh inconclusive, KB-3-1 cytotox 16µM (no result: HT1080-NT tox, HT1080 IDH1KD tx)
CCN(CC)c1ccc(C=Nc2ccccc2C)c(O)c1	KB-V1 MDR tox inconclusive
Cc1cc(NC(=O)c2coc(=O)c(Br)c2)ccc1C(C)C	HT1080-NT tox inconclusive, S2 tox inconclusive, ATXN2 expr inh inconclusive, HT1080 IDH1KD tx 20.6µM
Cc1ccc(N(CC(=O)Nc2ccccc2-c2ccccc2)S(=O)(=O)c2ccccc2)cc1	KB-V1 MDR tox 23.1µM
Cc1cc(Nc2ccc(Br)cc2)n2nc(-c3ccccc3C)nc2n1	none (no result: HT1080-NT tox, HT1080 IDH1KD tx)
CN(C)c1ccc(-c2cc(O)c3ncccc3c2)cc1	ATXN2 expr inh inconclusive (no result: HT1080-NT tox, HT1080 IDH1KD tx)
CCCCCn1c(CN2CCN(c3cccc(Cl)c3)CC2)nc2c1c(=O)[nH]c(=O)n2C	HT1080-NT tox inconclusive, KB-V1 MDR tox inconclusive, S2 tox inconclusive, ATXN2 expr inh 25µM, KB-3-1 cytotox 23µM, HT1080 IDH1KD tx inconclusive
CCc1nn(Cc2ccc(Cl)cc2)c(=O)c2cc3cc(C)ccc3n12	none (no result: HT1080-NT tox, HT1080 IDH1KD tx)
c1ccc2c(c1)nc(N1CCOCC1)c1c3ccccc3[nH]c21	KB-V1 MDR tox 21µM
O=c1cc(-c2ccccc2)oc2ccc3ccccc3c12	KB-V1 MDR tox 21µM (no result: ATXN2 expr inh)
C/C(CC(C)(C)C1CCCCC1)=N\NC(N)=S	HT1080-NT tox 5µM, KB-V1 MDR tox inconclusive, S2 tox 32µM, ATXN2 expr inh 32µM, HT1080 IDH1KD tx inconclusive
CCCn1c(N)c(Sc2ccccc2)c(=O)n(CCC)c1=O	KB-V1 MDR tox 13µM
C[C@@H]1C[C@H](OC(=O)c2ccccc2O)CC(C)(C)C1	none (no result: HT1080-NT tox, KB-V1 MDR tox, ATXN2 expr inh, KB-3-1 cytotox, HT1080 IDH1KD tx)
COc1ccc(N2C(=O)CSC23C(=O)N(Cc2ccc(C)cc2)c2ccccc23)cc1Cl (configuration not stated)	KB-V1 MDR tox 18µM, KB-3-1 cytotox inconclusive (no result: HT1080-NT tox, HT1080 IDH1KD tx)
Oc1ccc(Cn2ccnc2)c2cccnc12	HT1080-NT tox inconclusive, KB-3-1 cytotox inconclusive, HT1080 IDH1KD tx inconclusive
CCN(C(=O)CSc1nc2ccccc2n1CC(=O)Nc1ccc(F)cc1F)c1ccccc1	none (no result: HT1080-NT tox, HT1080 IDH1KD tx)
O=C(c1ccc(-c2ccc([N+](=O)[O-])cc2)o1)N1CCN(S(=O)(=O)c2cccs2)CC1	S2 tox inconclusive
COc1cc(=O)n2c(c1C(=O)NCc1nonc1C)CCN(C(=O)c1cccc(C)c1C)CC2	none (no result: HT1080-NT tox, KB-V1 MDR tox, ATXN2 expr inh, KB-3-1 cytotox, HT1080 IDH1KD tx)
C=C1C(=O)CC2=C1[C@](Cc1ccc(F)cc1)(C(=O)OC)N(C(=O)c1ccccc1)C2	HT1080-NT tox inconclusive, S2 tox inconclusive, KB-3-1 cytotox inconclusive, HT1080 IDH1KD tx inconclusive
CC(C)C[C@H]1CN=C(Nc2ccccc2)N1CCCC1CCCC1	HT1080-NT tox inconclusive, KB-V1 MDR tox inconclusive, S2 tox inconclusive, ATXN2 expr inh inconclusive, KB-3-1 cytotox inconclusive
COc1ccc(CCNC(=O)c2nnn(-c3cccc(C)c3)c2N)cc1OC	KB-V1 MDR tox 9.2µM
CC1CC(C)CN(Cc2nc(N)nc(Nc3ccc4ccccc4c3)n2)C1 (configuration not stated)	HT1080-NT tox inconclusive, KB-V1 MDR tox inconclusive, S2 tox inconclusive, KB-3-1 cytotox 11.6µM, HT1080 IDH1KD tx inconclusive
CCN(CC)CCNC(=O)c1cnn(-c2ncc3c(n2)-c2ccc(OC)cc2CC3)c1C	none (no result: HT1080-NT tox, KB-V1 MDR tox, ATXN2 expr inh, KB-3-1 cytotox, HT1080 IDH1KD tx)
CC1(C)S[C@@H]2[C@H](NC(=O)[C@H](N)c3ccccc3)C(=O)N2[C@H]1C(=O)OCOC(=O)[C@@H]1N2C(=O)C[C@H]2S(=O)(=O)C1(C)C	none (no result: HT1080-NT tox, KB-V1 MDR tox, ATXN2 expr inh, KB-3-1 cytotox, HT1080 IDH1KD tx)
COc1ccc(Br)cc1CNC(=O)Cn1nc(C)n2c(cc3cc(F)ccc32)c1=O	none (no result: HT1080-NT tox, HT1080 IDH1KD tx)
COc1ccc(CCNC(=O)c2cc(-c3ccccn3)nc3c(Cl)cccc23)cc1OC	KB-3-1 cytotox inconclusive (no result: ATXN2 expr inh)

Compound activity deposited in PubChem by National Center for Advancing Translational Sciences (NCATS).
